Measurements as given in ChEMBL document CHEMBL4513216, “Probing the Open Global Health Chemical Diversity Library for Multistage-Active Starting Points for Next-Generation Antimalarials” (ACS Infect Dis, 2020).
The campaign covered roughly 68,000 compounds. About 2,700 (4%) showed an effect of 50% or more. Shown is part of a subset that was picked to be rich in strong results.

What follows are compounds tested on Plasmodium berghei (assay: Screen against P. berghei liver stage (PbLuc), transformed with Luciferase, at 2uM). Settings: tested at 2 uM.
Format: functional, HepG2
With `CSCCN(C)Cc1ccc(F)cc1C#N` the INHIBITION was -63.41%.
`c1ccc(NC[C@@H]2CCC[C@@H]3CN(Cc4csnn4)C[C@@H]32)nc1` gave an INHIBITION of 24.51%.
`COC(=O)c1cccc2nc([C@H]3CCN(Cc4ccccc4F)C3)oc12` gave an INHIBITION of 52.36%.
In the case of `Cc1c(C2CCOC(C)(C)C2)nc(N)c(C#N)c1-c1ccc(O)cc1` (centres undefined), the INHIBITION is reported as -11.34%.
Compound `CN(C)Cc1ccnc(C2CCCN2Cc2ccc(F)cn2)n1` (centres undefined) has an INHIBITION of 18.38%.
`Cc1cc(C(=O)N2CCCC2c2c(C)nn(C)c2C)no1` (centres undefined) showed an INHIBITION of 43%.
Compound `CC(Cn1ccnc1)NC(=O)NCCN1CCCCCC1=O` (centres undefined) has an INHIBITION of 17.18%.
With `COc1ccc(OCc2cc(C(=O)N3CCSCC3)n[nH]2)c(Cl)c1` the INHIBITION was 8.48%.
Compound `O=C(NCCCN1CCOCC1)c1ccn(COc2ccc(Br)cc2)n1` has an INHIBITION of 12.84%.
`CCc1nnc(C2Cc3ccccc3CN2Cc2cc(C)no2)o1` (centres undefined) gave an INHIBITION of 56.89%.
For `CS(=O)(=O)NCCNCc1ccc(Br)s1`, the INHIBITION was 21.24%.
For `O=S(=O)(c1c(Cl)nc2sccn12)N1CCC2(CCNCC2)C1`, the INHIBITION was 27.17%.
`CNC(=O)CN1C(=O)CCC12CCCN(Cc1ccccc1F)C2` (centres undefined) was tested, and the INHIBITION was -12.98%.
In the case of `COc1ccccc1-n1cc(C(=O)NCCCn2ccnn2)cn1`, the INHIBITION is reported as 32.73%.
`Cc1nn2c(nc1=O)-c1ccccc1NC2C(=O)O` (centres undefined) was tested, and the INHIBITION was 24.05%.
Compound `Cc1nn(C)c(Cl)c1C1CCCN1C(=O)c1ccc(C(N)=O)cn1` (centres undefined) has an INHIBITION of 68.24%.
Work on `CCn1cc(CN2CCCN(C(=O)c3cccn3C)CC2)cn1` yielded an INHIBITION of 19.18%.
With `CCCc1nccn1-c1ccc(C(C)O)cc1` (centres undefined) the INHIBITION was 10.23%.
`CCc1cc(NCC(O)CN2CCCCC2)n2ncnc2n1` (centres undefined) showed an INHIBITION of 16.01%.
`O=C1NC2(CCN(Cc3ccccc3Cl)CC2)CC1c1ccccc1` (centres undefined) gave an INHIBITION of 5.92%.
`O=S(=O)(N1CCN(CC2CC2)CC1)N1CCCC1c1ccco1` (centres undefined) was tested, and the INHIBITION was -20.95%.
In the case of `Cc1ccccc1C(=O)NC1CCN(c2cnn(C)c2)C1=O` (centres undefined), the INHIBITION is reported as 52.08%.
For `Cc1nnc(NC(=O)CN2CCCC2c2noc(C3CC3)n2)s1` (centres undefined), the INHIBITION was -32.11%.
`C[C@@H]1CN(Cc2nc(C(N)=O)no2)CC[C@@]1(O)C1CCOCC1` gave an INHIBITION of 26.14%.
`COc1ccc(-c2ccc(C3CNCCO3)nc2)cc1` (centres undefined) gave an INHIBITION of 84.26%.
With `Cc1ccccc1N1CCN(C(=O)CCc2nncn2C)C(C)C1` (centres undefined) the INHIBITION was -38.81%.
`CC(C)CN1CCN(C(=O)c2ccn(C)c(=O)c2)CC1` was tested, and the INHIBITION was 1.36%.
`O=C1O[C@@H]2CN(C3CCOCC3)C[C@@H]2N1CCc1cccc(Cl)c1` showed an INHIBITION of 19.46%.
`CCC(C)(C)C(=O)Nc1ccc2ccn(CC(=O)NC)c2c1` gave an INHIBITION of 24.51%.
Work on `CC(=O)N1CCN(C(=O)CN2CCc3c(ncn3C3CC3)C2)CC1` yielded an INHIBITION of 37.52%.
`CNC(=O)CN1CC[C@H]2CN(C(=O)c3cccc(C)c3)C[C@H]2C1` gave an INHIBITION of 30.63%.
In the case of `CN(C)C(=O)c1ccn(-c2ccc3ccccn23)n1`, the INHIBITION is reported as 6.35%.
Work on `O=C(Cc1ccc(CO)cc1)N1CCN(CC2CC2)[C@@H]2CS(=O)(=O)C[C@@H]21` yielded an INHIBITION of 63.46%.
In the case of `CC[C@H]1N(CC2CCC2)CCC[C@]12CCC(=O)N2Cc1ccncc1`, the INHIBITION is reported as 65.54%.
With `COCCNC(=O)C(C)n1nc(-c2ccco2)cc(N)c1=O` (centres undefined) the INHIBITION was 54.2%.
`O=C(CN1CCCC1Cn1cccn1)NC1CCOCC1` (centres undefined) showed an INHIBITION of 4.41%.
`O=C(Cc1csc(-c2ccco2)n1)N1CCN(c2nccs2)CC1` showed an INHIBITION of 4.89%.
`O=C(COc1ccccc1)NCCNC(=O)c1scnc1Cl` showed an INHIBITION of 7.71%.
With `O=C(NC[C@]1(O)CCN(Cc2ccccc2F)C[C@H]1O)c1c[nH]cn1` the INHIBITION was 38.96%.
`Cn1cnnc1SCC(=O)N1C[C@@H]2CC[C@H]1CN(Cc1cccnc1)C2` gave an INHIBITION of 12.74%.
Compound `CCN(CCNC(=O)C1CCCN(C(C)=O)C1)c1ccccc1C` (centres undefined) has an INHIBITION of 56.33%.
For `CCc1nnc2n1CCN(C(=O)c1ccc(C(F)(F)F)nc1C)C2`, the INHIBITION was -41.59%.
`Cc1nc(C)n(Cc2cccc(NC(=O)N(C)CCC(C)O)c2)n1` (centres undefined) gave an INHIBITION of -3.2%.
In the case of `N[C@H]1CN(Cc2cnc(N3CCCC3)nc2)C[C@@H]1C1CC1`, the INHIBITION is reported as 22.18%.
`Cc1cc(NCCNc2ccc(C#N)cn2)nc(C)n1` showed an INHIBITION of 21.81%.
In the case of `CN(C)c1cc2c(nn1)CCN(C(=O)C1Cc3ccccc3S1)C2` (centres undefined), the INHIBITION is reported as 65.77%.
`Cc1cccc(C(=O)N2CCCC2c2c(C)n[nH]c2C)c1` (centres undefined) showed an INHIBITION of 41.84%.
`CC(=O)N[C@@H]1CN(C(=O)c2cc(C)oc2C)C[C@H]1c1ccc(C)o1` was tested, and the INHIBITION was -29.82%.
Work on `Cc1ccc(CN2CC[C@@H]3[C@@H]2CCN3C(=O)Cc2cccs2)o1` yielded an INHIBITION of -45.36%.
`CC1(C)CN(CC(F)(F)F)CCN1CC(=O)NC1CC1` was tested, and the INHIBITION was 65.42%.
With `Cc1nc(CO[C@@H]2CN(Cc3ccsc3)[C@@H]3COC[C@@H]32)cs1` the INHIBITION was 24.43%.
For `COC(=O)CNC(=O)c1ccn(-c2ccc(Cl)c(Cl)c2)n1`, the INHIBITION was -14.28%.
In the case of `CCc1ncc(S(C)(=O)=O)c(C2CCCNC2)n1` (centres undefined), the INHIBITION is reported as 18.8%.
`CCCC(=O)N1CCC(O)(Cn2c(CC)nc3ccccc3c2=O)CC1` gave an INHIBITION of -64.2%.
